Laboratory results reported in PubChem BioAssay (Tox21).
Results filed as inconclusive are left out. Entries that show only a call come without a potency. Activity calls are given as the source filed them. Unless noted, calls come from the whole dose curve.

Assays:
[1] = Nuclear factor erythroid 2-related factor 2/antioxidant responsive element (Nrf2/ARE) small molecule agonists: qHTS cell viability counter screen in human keratinocytes (AID 1919968; active = well fitted curve in the direction sought with a large enough effect in the repeat runs; an effect the other way counts as inactive or inconclusive; note: nearly all actives have a fitted effect of over 55% in size; note: potency is the fitted concentration of half-maximal effect)
In short: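 Measured as CellTiter-Fluor fluorescence, this readout tracks cytotoxicity in the same wells as the ARE-luciferase screen. HaCaT reporter cells (1,500/well) received compounds after a 5 h pre-incubation and were exposed for 23 h.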

[2] = Nuclear factor erythroid 2-related factor 2/antioxidant responsive element (Nrf2/ARE) small molecule agonists: luciferase reporter gene qHTS assay in human keratinocytes (AID 1919969); note: nearly all actives have a fitted effect of over 35% in size; note: potency is the fitted concentration of half-maximal effect
[3] = target: Gonadotropin-releasing hormone receptor (Homo sapiens) (UniProt P30968); experiment: Human gonadotropin-releasing hormone receptor (GnRHR) small molecule agonists, calcium flux assay in GnRHR-HEK293 cells (AID 1920063); note: nearly all actives have a fitted effect of over 35% in size
In short: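 Fluorescence kinetics (480 nm excitation, 540 nm emission; 3 min, 1 s steps) report calcium mobilisation in human GnRHR-HEK293 cells in agonist mode. Dye incubation: 1 h, 37 C.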

[4] = target: KiSS-1 receptor (Homo sapiens) (UniProt Q969F8); experiment: Human kisspeptin (KISS1R) small molecule agonists, calcium flux assay in KISS1R-HEK293 cells (AID 1920064; active = well fitted curve in the direction sought with a large enough effect in the repeat runs; an effect the other way counts as inactive or inconclusive)
In short: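 Measures KISS1R agonism through calcium-sensitive dye fluorescence in stably transfected HEK293 cells, read for 3 min after pin-tool compound delivery; 15-point titrations in triplicate.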

[5] = G protein-coupled receptor (GPCR) small molecule agonists, calcium flux assay: HEK293 wild type cell line counter screen (AID 1920065)
In short: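 Readout: fluorescence at 480 nm excitation/540 nm emission, sampled at 1 s intervals for 3 min. Cells had been cultured 18 h, then dye-loaded 1 h at 37 C before compound or ATP addition.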

[6] = p53 small molecule agonists, cell-based qHTS assay with human liver microsomes (AID 1963577)
In short: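 Cells carrying a p53-responsive bla reporter were rested 5 h (37 C, 5% CO2) before compound transfer. Human liver microsomes plus NADPH, 0.5 mg/mL final apiece, supplied metabolism during the 16 h 37 C exposure.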

[7] = p53 small molecule agonists, cell-based qHTS assay with rat liver microsomes (AID 1963578)
In short: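 Fluorescence from a beta-lactamase reporter under a p53 response element was measured after cells had been incubated 16 h at 37 C with test compound and rat liver microsomes plus NADPH (0.5 mg/mL final each).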

[8] = p53 small molecule agonists, cell-based qHTS assay with human liver microsomes: qHTS cell viability counter screen (AID 1963579); note: nearly all actives have a fitted effect of over 45% in size
In short: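 Seed p53RE-bla cells at 4,000 per well; incubate 5 h at 37 C; add compound, human liver microsomes and NADPH; incubate 16 h at 37 C; add CellTiter-Glo; after 30 min at room temperature, read luminescence.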

[9] = p53 small molecule agonists, cell-based qHTS assay with rat liver microsomes: qHTS cell viability counter screen (AID 1963580); note: nearly all actives have a fitted effect of over 45% in size
In short: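 In HCT-116 cells carrying a p53 response element-bla reporter, compounds were metabolically activated in situ by rat liver microsomes with NADPH over 16 h. Cell ATP content then served as the cytotoxicity measure.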

[10] = p53 small molecule agonists, cell-based qHTS assay: qHTS cell viability counter screen (AID 1963581); note: nearly all actives have a fitted effect of over 45% in size
In short: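 In the same plates used for the p53 bla reporter, HCT-116 cells given compounds for 16 h at 37 C received CellTiter-Glo; luminescence was recorded 30 min later at room temperature.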

[11] = target: 5-hydroxytryptamine receptor 2A (Homo sapiens) (UniProt P28223); experiment: 5-hydroxytryptamine receptor 2A (HTR2A) small molecule antagonists, cell-based qHTS assay (AID 1963586); note: nearly all actives have a fitted effect of over 45% in size; note: potency is the fitted concentration of half-maximal effect
In short: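 Antagonist-mode intracellular calcium assay: DOI (4 nM) added after 5 min compound pre-incubation at room temperature to dye-loaded HTR2A-CHO cells. Fluorescence followed for 3 min, sampled every second.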

[12] = target: 5-hydroxytryptamine receptor 2A (Homo sapiens) (UniProt P28223); experiment: 5-hydroxytryptamine receptor 2A (HTR2A) small molecule agonists, cell-based qHTS assay (AID 1963587); note: nearly all actives have a fitted effect of over 30% in size
In short: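 HTR2A-CHO cells, plated 18 h at 37 C/5% CO2, dye-loaded 1 h at 37 C; compounds in DMSO added by pin tool (agonist mode). Intracellular calcium flux read as kinetic fluorescence on FDSS over 2 min at 1 s intervals.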

[13] = target: Muscarinic acetylcholine receptor M1 (Homo sapiens) (UniProt P11229); experiment: Cholinergic receptor muscarinic 1 (CHRM1) small molecule antagonists, cell-based qHTS assay (AID 1963588); note: nearly all actives have a fitted effect of over 40% in size; note: potency is the fitted concentration of half-maximal effect
In short: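 CHRM1-CHO calcium-flux assay, antagonist mode. Cells were seeded 18 h, dye-loaded 1 h at 37 C and given compound for 5 min at RT, then acetylcholine was added at 50nM. FDSS fluorescence was read 3 min; 15 concentrations, three runs.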

[14] = cAMP Responsive Elements (CRE) small molecule agonists, cell-based qHTS assay (AID 1963590)
In short: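 Cell line: CRE-bla HEK 293T; medium DMEM/10% dialyzed FBS/0.1 mM NEAA/1 mM pyruvate/25 mM HEPES; 3 h compound exposure; beta-lactamase FRET readout after 2 h substrate loading at RT.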

[15] = target: Beta-2 adrenergic receptor (Homo sapiens) (UniProt P07550); experiment: Adrenergic beta2 receptor (ADRB2) small molecule antagonists, cell-based qHTS assay (AID 1963592); note: series mostly up to about 92 µM; nearly all actives have a fitted effect of over 50% in size
In short: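 Cells (CHO, stable ADRB2 overexpression) incubated 18-20hr at 37C; compounds added from DMSO; agonist mix (1nM isoproterenol, 100uM IBMX, 25uM Ro-20-1724) added; 0.5hr RT; d2-cAMP and anti-cAMP-cryptate added; 1hr RT; 665/615 nm read.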

[16] = target: Beta-2 adrenergic receptor (Homo sapiens) (UniProt P07550); experiment: Adrenergic beta2 receptor (ADRB2) small molecule agonists, cell-based qHTS assay (AID 1963593);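 note: CHO cells stably overexpressing human ADRB2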
In short: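 CHO cells stably over-expressing ADRB2 were plated overnight at 37C, then dosed with compounds plus a stimulation mix containing 100uM IBMX and 25uM Ro-20-1724 for 0.5hr at room temperature. cAMP was measured by HTRF competition, 1hr.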

[17] = target: D(2) dopamine receptor (Homo sapiens) (UniProt P14416); experiment: Dopamine D2 receptor (DRD2) small molecule agonists, cell-based qHTS assay (AID 1963594); note: nearly all actives have a fitted effect of over 35% in size
In short: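 HEK293 cells stably expressing DRD2 were cultured 24 h at 37 C, then given Ro20-1724 (0.1 mM final) and compounds for 10 min at room temperature. NKH477 (200nM) was then added for 30 min. cAMP was read by HTRF.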

[18] = target: D(2) dopamine receptor (Homo sapiens) (UniProt P14416); experiment: Dopamine D2 receptor (DRD2) small molecule antagonists, cell-based qHTS assay (AID 1963595; active = well fitted inhibition curve with a large enough effect in the signal ratio in the repeat runs, with a control signal flat; the % refers to the signal ratio)
In short: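 HEK293 cells stably expressing DRD2, preincubated with 0.1 mM Ro20-1724 and compounds 10 min, were stimulated with 200 nM NKH477 plus 12 nM quinpirole for 30 min at room temperature; cAMP measured by HTRF (665/620 nm).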

[19] = target: Muscarinic acetylcholine receptor M1 (Homo sapiens) (UniProt P11229); experiment: Cholinergic receptor muscarinic 1 (CHRM1) small molecule agonists, cell-based qHTS assay (AID 1963589); note: nearly all actives have a fitted effect of over 35% in size
In short: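 Each compound was tested at 15 concentrations across three independent runs on dye-loaded CHO cells stably expressing human CHRM1, reading intracellular calcium fluorescence kinetically at 1 sec intervals.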

[20] = cAMP Responsive Elements (CRE) small molecule antagonists, cell-based qHTS assay (AID 1963591; active = well fitted inhibition curve with a large enough effect in the signal ratio in the repeat runs, not every such curve was filed as active; the % refers to the signal ratio)
In short: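 Inhibition of NKH477-driven (0.25 uM final) CRE-beta-lactamase signal in HEK293T cells, 3 h compound exposure at 37 °C, detected by FRET substrate fluorescence.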

Sequence of KiSS-1 receptor (Homo sapiens) (Q969F8 whole entry, looked up): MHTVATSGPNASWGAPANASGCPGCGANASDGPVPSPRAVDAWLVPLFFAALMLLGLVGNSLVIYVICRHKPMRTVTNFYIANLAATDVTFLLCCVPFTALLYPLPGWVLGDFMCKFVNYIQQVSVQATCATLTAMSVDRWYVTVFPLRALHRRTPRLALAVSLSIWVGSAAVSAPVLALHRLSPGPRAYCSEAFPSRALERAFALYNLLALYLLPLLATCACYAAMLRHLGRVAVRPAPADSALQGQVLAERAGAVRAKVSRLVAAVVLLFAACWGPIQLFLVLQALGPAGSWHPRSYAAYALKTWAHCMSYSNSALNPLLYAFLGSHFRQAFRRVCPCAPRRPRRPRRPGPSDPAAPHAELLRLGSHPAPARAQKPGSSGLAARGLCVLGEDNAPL
Sequence of Muscarinic acetylcholine receptor M1 (Homo sapiens) (P11229 whole entry, looked up): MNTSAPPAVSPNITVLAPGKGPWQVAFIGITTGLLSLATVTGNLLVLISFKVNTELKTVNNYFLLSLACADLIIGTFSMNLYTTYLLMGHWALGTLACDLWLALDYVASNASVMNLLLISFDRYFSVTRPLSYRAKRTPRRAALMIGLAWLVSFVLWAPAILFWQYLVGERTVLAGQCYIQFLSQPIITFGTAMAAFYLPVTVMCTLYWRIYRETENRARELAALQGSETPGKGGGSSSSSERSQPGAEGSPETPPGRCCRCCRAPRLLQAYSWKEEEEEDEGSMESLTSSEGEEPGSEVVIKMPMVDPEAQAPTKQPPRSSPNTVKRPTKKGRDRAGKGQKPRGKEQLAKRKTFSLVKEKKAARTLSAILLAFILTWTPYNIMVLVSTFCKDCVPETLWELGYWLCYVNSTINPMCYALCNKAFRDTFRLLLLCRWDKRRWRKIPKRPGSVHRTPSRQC
Sequence of Beta-2 adrenergic receptor (Homo sapiens) (P07550 whole entry, looked up): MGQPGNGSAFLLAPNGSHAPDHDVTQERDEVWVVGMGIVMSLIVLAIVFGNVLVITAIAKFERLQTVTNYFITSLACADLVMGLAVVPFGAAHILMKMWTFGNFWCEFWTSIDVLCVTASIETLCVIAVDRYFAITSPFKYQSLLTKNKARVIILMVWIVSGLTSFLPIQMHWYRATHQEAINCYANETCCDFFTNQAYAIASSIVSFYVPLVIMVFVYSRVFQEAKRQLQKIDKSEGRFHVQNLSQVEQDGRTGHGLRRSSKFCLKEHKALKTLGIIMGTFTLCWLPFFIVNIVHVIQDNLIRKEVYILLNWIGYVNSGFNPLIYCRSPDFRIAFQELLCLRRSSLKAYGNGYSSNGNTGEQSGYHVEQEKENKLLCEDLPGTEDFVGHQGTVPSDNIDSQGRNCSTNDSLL
Sequence of 5-hydroxytryptamine receptor 2A (Homo sapiens) (P28223 whole entry, looked up): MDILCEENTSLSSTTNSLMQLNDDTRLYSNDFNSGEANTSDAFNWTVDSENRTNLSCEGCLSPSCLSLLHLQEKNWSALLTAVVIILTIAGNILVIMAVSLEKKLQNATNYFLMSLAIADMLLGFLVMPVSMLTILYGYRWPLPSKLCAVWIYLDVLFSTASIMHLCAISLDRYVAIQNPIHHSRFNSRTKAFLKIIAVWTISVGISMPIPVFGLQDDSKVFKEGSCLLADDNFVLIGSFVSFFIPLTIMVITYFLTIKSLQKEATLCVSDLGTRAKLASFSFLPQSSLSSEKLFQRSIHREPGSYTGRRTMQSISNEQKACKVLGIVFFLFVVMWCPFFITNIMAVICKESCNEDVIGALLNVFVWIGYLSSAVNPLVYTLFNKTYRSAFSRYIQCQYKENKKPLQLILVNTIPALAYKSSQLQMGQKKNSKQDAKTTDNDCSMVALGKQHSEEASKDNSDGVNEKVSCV
Sequence of D(2) dopamine receptor (Homo sapiens) (P14416 whole entry, looked up): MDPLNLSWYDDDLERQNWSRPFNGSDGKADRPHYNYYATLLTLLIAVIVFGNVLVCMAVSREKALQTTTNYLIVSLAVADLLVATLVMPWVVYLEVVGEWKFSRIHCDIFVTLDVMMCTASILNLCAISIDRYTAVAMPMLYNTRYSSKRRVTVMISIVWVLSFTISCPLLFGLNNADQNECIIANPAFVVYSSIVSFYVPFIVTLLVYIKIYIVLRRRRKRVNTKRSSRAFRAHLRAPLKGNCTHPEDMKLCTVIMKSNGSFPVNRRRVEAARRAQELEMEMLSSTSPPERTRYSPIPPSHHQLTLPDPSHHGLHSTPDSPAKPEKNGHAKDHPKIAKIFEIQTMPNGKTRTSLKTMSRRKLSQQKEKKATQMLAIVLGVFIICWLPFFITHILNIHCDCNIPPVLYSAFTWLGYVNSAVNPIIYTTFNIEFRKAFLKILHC
Sequence of Gonadotropin-releasing hormone receptor (Homo sapiens) (P30968 whole entry, looked up): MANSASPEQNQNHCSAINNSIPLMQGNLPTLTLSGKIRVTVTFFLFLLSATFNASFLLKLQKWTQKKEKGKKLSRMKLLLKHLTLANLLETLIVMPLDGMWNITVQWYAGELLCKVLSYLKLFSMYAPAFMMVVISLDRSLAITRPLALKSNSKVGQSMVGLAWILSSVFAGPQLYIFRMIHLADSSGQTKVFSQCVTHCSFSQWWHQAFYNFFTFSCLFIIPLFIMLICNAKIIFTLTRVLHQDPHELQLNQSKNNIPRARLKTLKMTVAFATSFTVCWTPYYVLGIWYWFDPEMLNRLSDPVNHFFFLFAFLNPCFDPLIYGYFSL

Structure (SMILES) | Potency [1] | Potency [2] | Potency [3] | outcome [4] | outcome [5] | Potency [6] | Potency [7] | Potency [8] | Potency [9] | Potency [10] | Potency [11] | Potency [12] | Potency [13] | Potency [14] | Potency [15] | Potency [16] | Potency [17] | Potency [18] | Potency [19] | Potency [20]
CCN(CC)CCOc1ccccc1C(=O)CCc1ccccc1 | inactive | inactive | inactive | inactive | inactive | inactive | inactive | inactive | inactive | inactive | 1.3 µM (active) | inactive | 2.31 µM (active) | inactive | inactive | inactive | inactive | inactive | – | –
O=C=Nc1cccc(C(F)(F)F)c1 | inactive | inactive | inactive | inactive | inactive | inactive | inactive | inactive | inactive | inactive | – | inactive | inactive | inactive | – | – | inactive | inactive | inactive | inactive
CCOC(=O)c1ccc(NC(=O)CN2CCCCC2)cc1 | inactive | inactive | inactive | inactive | inactive | inactive | inactive | inactive | inactive | inactive | inactive | – | inactive | inactive | inactive | inactive | inactive | inactive | inactive | –
CC(C)OC(=O)c1ccccc1 | inactive | inactive | inactive | inactive | inactive | inactive | inactive | inactive | inactive | inactive | inactive | inactive | inactive | inactive | inactive | – | inactive | inactive | – | inactive
N#CSc1ccc(N)c([N+](=O)[O-])c1 | 43.5 µM (active) | 24.5 µM (active) | inactive | inactive | inactive | inactive | inactive | inactive | inactive | inactive | inactive | – | inactive | – | inactive | – | – | inactive | inactive | inactive
Nc1ccccc1S(=O)(=O)c1ccccc1 | inactive | inactive | inactive | inactive | inactive | inactive | inactive | inactive | inactive | inactive | inactive | inactive | inactive | inactive | – | – | inactive | inactive | – | inactive
Cc1cccc(C)c1OCC(=O)N[C@@H](Cc1ccccc1)[C@@H](O)C[C@H](Cc1ccccc1)NC(=O)[C@H](C(C)C)N1CCCNC1=O | inactive | inactive | inactive | inactive | inactive | inactive | inactive | inactive | inactive | inactive | inactive | – | inactive | – | inactive | – | inactive | inactive | inactive | –
